Records with an inconclusive call do not appear. A number with no mark means an inactive call. The call rests on the fitted dose curve; in most records, active means well fitted cell-killing curve with a large enough effect; inconclusive means small, poorly fitted or top-dose-only effect, or effect the other way; inactive means no such curve, though single readings can be large or run the other way.
Test: qHTS assay to identify small molecule inhibitors of chordoma cells - UCH-1 (AID 1259355); further: nearly all actives have a fitted effect of over 55% in size
Details: UCH-1 chordoma viability, CellTiter-Glo, 48 h, combination, with auranofin plus four topoisomerase inhibitors; series mostly up to 46.1 µM; activity, negative = inhibition: at the top concentration
Method in brief: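 800 cells/well, overnight attach; compounds pinned at 15 concs, then auranofin/camptothecin/doxorubicin/rubitecan/topotecan combo added; 48hr 37 C, 5% CO2; CellTiter-Glo, 30min RT, luminescence.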
On the % scale 0 is the no-effect control and ±100 the full control effect.

SMILES | activity, negative = inhibition
CCCCCC(CC)COC(=O)CC(C(=O)OCC(CC)CCCC)S(=O)(=O)O (stereo unspecified) | 7.45%
COc1ccc2c3c1O[C@H]1C[C@@H](O)C=C[C@@]31CCN(C)C2 | -5.16%
C#C[C@]1(O)CC[C@H]2[C@@H]3CCC4=CCCC[C@@H]4[C@H]3C(=C)C[C@@]21CC | -32.3%
CC(Cc1ccc(O)c(O)c1)C(C)Cc1ccc(O)c(O)c1 (stereo unspecified) | -7.63%
NC(=O)c1ncn(C2OC(CO)C(O)C2O)n1 (stereo unspecified) | 11.5%
Oc1cc(O)c2c(c1)OC(c1ccc(O)c(O)c1)C(O)C2 (stereo unspecified) | -17.1%

Source: PubChem BioAssay (NCATS)
